Our source for the Potency values is PubChem BioAssay (NCATS).

Results filed as inconclusive are left out. A call without a number means that no potency is given here. Calls of active or inactive are those of the source. Calls follow the shape of the dose curve; as a rule, active = well fitted inhibition curve with a large enough effect; inconclusive = small, poorly fitted or top-dose-only effect; inactive = no such curve, though single readings can be large or run the other way.
Potency is read from the fitted curve at half-maximal effect.

The test deals with Zika virus NS2B-NS3 protease (linked construct). Briefly: Primary screen NINDS Rhodamine qHTS for Zika virus inhibitors (AID 1347160). Also: nearly all actives have a fitted effect of over 55% in size. As to conditions: purified NS2B-NS3 protease, Rhodamine110 substrate fluorescence; series mostly up to 57.1 µM. Summed up: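 Purified linked NS2B-NS3 protease (NS2B hydrophilic domain joined to NS3 protease by flexible linker), 25 nM in 10 mM Tris-HCl pH 8.0, 0.01% Tween 20. Compounds titrated, 15 min preincubation at room temperature; 1.5 microM Rhodamine110 substrate, FITC fluorescence change over 15 min.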
A general note: qHTS replaces the single test concentration by a dilution series.
For the compound `N#Cc1ccc(-c2ccc(S(=O)(=O)Nc3cccc(N)n3)cc2)cc1`, the Potency result is “inactive”.

With `COc1c(C(O)CC(C)C)ccc2c1C(=O)OCc1cc(C)cc(O)c1O2` (centres undefined), the Potency result was “inactive”.

For `Cc1nnc(C[C@@H]2C=C(c3ccc(Cl)cc3)c3ccccc3-n3c(C)nnc32)o1`, the Potency result is “inactive”.

For the compound `C=C1C(=O)OC2/C=C(\C)CC/C=C(\C=O)C(OC)C(OC(=O)C(C)CC)C12` (centres undefined), the Potency result was “inactive”.

In the case of `CC(=O)O[C@H]1[C@@]2(O)C[C@H](C)[C@H](OC(=O)c3ccccc3)[C@@H]2[C@@H](OC(=O)CO)[C@]2(OC(C)=O)C[C@H]3C(=O)C(C)(C)C[C@@H]3[C@@]1(C)[C@H]2OC(C)=O`, the Potency entry is “inactive”.

Consider `C[C@H](CN(C)C)Oc1nc(Nc2cc3cccc(Cl)c3cn2)cnc1C#N`, for which the Potency result is “inactive”.

Consider `NS(=O)(=O)c1ccc(NC(=O)Nc2ccc(F)cc2)cc1`, for which the Potency result was “inactive”.

`C=C1/C(=C/C=C2\CCC[C@@]3(C)C2CCC3[C@H](C)/C=C/[C@@H](O)C2CC2)C[C@@H](O)C[C@@H]1O` (some centres undefined): the Potency result is “inactive”.

As for `CC1=CC2/C=C(\C)CCC3OC(C)(C)OC3CCC(=O)C23C(=O)NC(CC(C)C)C3C1C` (centres undefined), the Potency result was “inactive”.

As to `C/C=C(/C)C(=O)OC1C=C2C3C(C)C(C)C(OC(=O)C(C)C(C)O)CC3(C)CCC2(C)C2(C)CC(OC(C)=O)C3C(C)(C)C(O)C(=O)CC3(C)C12` (centres undefined), the Potency entry was “inactive”.

In the case of `CC(=O)C1(C)CCC2C3C=C(C)C4=CC(=O)CCC4(C)C3CCC21C` (centres undefined), the Potency entry was “inactive”.

As to `CC(C)S(=O)(=O)NC[C@@H]1CC(c2ccc(N3CCCC3)c(F)c2)=NO1`, the Potency result was “inactive”.

Consider `C1=Cc2ccccc2C(=C2CCN(CCCCc3nn[nH]n3)CC2)c2ccccc21`, for which the Potency entry is “inactive”.

Turning to `COc1cc(OC)c(NC(=O)c2ccc(Cc3cc4c(cc3C)C(C)(C)CCC4(C)C)o2)c(OC)c1`, the Potency result is “inactive”.

For the compound `NS(=O)(=O)c1ccc(N2N=C(c3ccccc3)CC2c2ccccc2)cc1` (centres undefined), the Potency entry was “inactive”.

As for `C[C@@H]1C[C@H]2O[C@@]3(O[C@@H]2C(C)(C)O)C(O)[C@@]2(C)C4CCC5C(C)(C)[C@@H](O[C@H]6OC[C@H](O)[C@@H](O)[C@@H]6O)CC[C@@]56C[C@@]46CC[C@]2(C)C13` (some centres undefined), the Potency entry was “inactive”.

Consider `CC(C)CCNC(=O)c1ccc2c(c1)nc(Nc1n[nH]c3ccc(-c4ccccc4OC(F)(F)F)cc13)n2C1CCC(O)CC1` (centres undefined), for which the Potency result was “inactive”.

As for `CC(C)c1noc(C2CCN(c3ncnc(Nc4ccc(S(C)(=O)=O)cc4F)c3[N+](=O)[O-])CC2)n1`, the Potency entry was “inactive”.

On to `C=C1C(=O)OC2CC(C)C(CCC(C)O)=CCC12` (centres undefined), for which the Potency result was “inactive”.

Turning to `NC(N)=N/N=C/c1ccccc1Cl`, the Potency result was “inactive”.

As to `COC(=O)c1ccnc(-c2cc(C(=O)Nc3ccc(C4(N)CC4)cc3)ccn2)c1`, the Potency entry is “inactive”.

Turning to `COc1c(C(C)C)c(O)c(O)c2c1C(OC)[C@H]1OC(=O)[C@@]23CCCC(C)(C)[C@H]13` (some centres undefined), the Potency result is “inactive”.

As to `CC(=O)O[C@H]1C[C@H](OC(C)=O)[C@]2(C)[C@H](CC[C@@]34O[C@@H]3C3=C(C)C(=O)O[C@@H]3C[C@H]42)C1(C)C`, the Potency result is “inactive”.

On to `O=C1Cc2c([nH]c3ccc(Br)cc23)-c2ncccc2N1`, for which the Potency result is “inactive”.

Consider `C=C1C(=O)OC[C@@H]1C/C=C(\C)CC1CC(C)C(=O)O1` (some centres undefined), for which the Potency is 15.8 µM (active).

Consider `C=C1C(=O)OC2/C=C(\COC(C)=O)CC/C=C(\C=O)CC(OC(=O)C(C)CC)C12` (centres undefined), for which the Potency result was “inactive”.

Consider `O=C([C@@H]1CCCN(c2ccc3[nH]c(C4(n5cc(Cl)cn5)CC4)nc3n2)C1)N1CCCC1`, for which the Potency result was “inactive”.

For `NC(=O)N1CCC(CC(=O)N2CCC(C3c4ncc(Br)cc4CCc4cc(Cl)cc(Br)c43)CC2)CC1` (centres undefined), the Potency entry is “inactive”.

In the case of `COc1cc2c(NC3CCN(C(C)C)CC3)nc(N3CCC(F)(F)CC3)nc2cc1OCCCN1CCCC1`, the Potency result was “inactive”.

For the compound `CC(=O)OC1C(OC(=O)c2ccccc2)C2C(C)(C)CCC(OC(C)=O)C2(C)C23CCC(C)(C2)C(=O)CC13` (centres undefined), the Potency entry was “inactive”.

As for `CO[C@H]1O[C@@H]2O[C@@]3(C)CCC4[C@H](C)CCC([C@H]1C)[C@]42OO3` (some centres undefined), the Potency result is “inactive”.

Turning to `CC(C)(CNC(=O)c1cccc(-c2noc(C(F)(F)F)n2)c1)c1coc(-c2ccccc2)n1`, the Potency result was “inactive”.

With `CC(C)(C)c1ccc(-c2nc3c(N4CCN(Cc5ccc6nccnc6c5)CC4)cccc3[nH]2)cc1`, the Potency result is “inactive”.

On to `CNCCC(c1cccs1)c1ccc(O)c2ccccc12` (centres undefined), for which the Potency result is “inactive”.

As to `CC(/C=C/C(=O)NO)=C\[C@@H](C)C(=O)c1ccc(N(C)C)cc1`, the Potency result is “inactive”.

As for `COc1cc(C2OC(c3ccc(OC)c(OC)c3)C(C)C2C)ccc1O` (centres undefined), the Potency entry was “inactive”.

In the case of `C=C1C(=O)O[C@@H]2[C@H]3C(C)=CC(=O)C3=C(C)CC[C@@H]12`, the Potency result was “inactive”.

Take `O=c1[nH]c2cccc(N3CCN(Cc4ccc(-c5ccccc5)cc4)CC3)c2o1`: the Potency result was “inactive”.

`CC(C)S(=O)(=O)Nc1ccc(F)c(C(=O)c2c[nH]c3ncc(-c4cccnc4)cc23)c1F`: the Potency result is “inactive”.
